Screens as filed in PubChem BioAssay.
In the library only some 3.7% were active in any assay of this set; here they are far more common.
Nrf2 ARE act: Nrf2 pathway activation; actives 0.31% (n = 410,000); Potency, µM (top dose mostly 46.1 µM), without a hit: top-dose activation, hits mostly activators; AREc32 ARE-luciferase reporter (MCF7-derived line), luminescence, 24 h; note: % of control where 0% means no effect; nearly all actives have a fitted effect of over 65% in size
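For detection, Steady-Glo was added and plates sat 30 min at RT; before that, AREc32_Fluc cells grown overnight in OPTI-MEM/5% FBS had been treated with 23 nL compound for 24 hr at 37 deg C.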
ELG1 DNA repair: ELG1-dependent DNA repair inhibition | HEK293T ELG1-luciferase reporter, luminescence, 16 h; DNA damage induced by 5-fluorouridine | Potency, µM (doses to about 46.1 µM), for inactives: top-dose activity change, negative = inhibition, most hits filed as inhibitors | actives 2.3% (n = 330,000) | AID 504467; note: % is set by controls: 0 for no effect and ±100 for the full control effect; nearly all actives have a fitted effect of over 55% in size
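Quantitative HTS, concentration-response format. 2,000 cells/well co-treated with 5-fluorouridine and compound, 16 hr in 5% CO2 at 37 °C; ONE-Glo luminescence read after 30 min.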
Nrf2 inh: Nrf2 pathway inhibition; A549 ARE-Fluc reporter, luciferase luminescence, 18-24 h; Potency, µM (titrated, usually from 46 µM), for the others: top-dose activity change, negative = inhibition, most hits filed as inhibitors; actives 2.1% (n = 360,000); note: % is set by controls: 0 for no effect and ±100 for the full control effect; nearly all actives have a fitted effect of over 60% in size
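Two sequential reads on A549 ARE_Fluc cells exposed to compound for 18-24 h: a CellTiter-Fluor fluorescence read for viability, then a luciferase luminescence read for Nrf2/ARE activity.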
A549 viability: kills or reduces viability of A549 cells in Nrf2 counter-screen; Potency, µM (doses to about 46 µM), for inactives: top-dose activity change, negative = cytotoxicity, hits mostly inhibitors; actives 0.16% (n = 390,000); A549 ARE-Fluc cells, CellTiter-Fluor viability, 18-24 h; note: % is set by controls: 0 for no effect and ±100 for the full control effect
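A549 ARE_Fluc cells in 5% FBS OPTI-MEM were exposed to compounds in concentration-response for 18-24 h at 37 deg C. Viability was read by CellTiter-Fluor fluorescence (Ex 405/Em 525) after 30 min, before the luciferase read.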
Numbers without * were called inactive; ? = inconclusive; · = not tested or not shown. Calls come from the whole dose curve; as a rule, active = well fitted curve in the direction sought with a large enough effect; inconclusive = small, poorly fitted or top-dose-only effect, or another doubt; inactive = no such curve, though single readings can be large; an effect the other way counts as inactive or inconclusive. Potency is the fitted concentration of half-maximal effect.

SMILES	Nrf2 ARE act	ELG1 DNA repair	Nrf2 inh	A549 viability
O=S(=O)(c1ccc(Cl)cc1)N1CCCC(c2nc(-c3ccc(F)cc3)no2)C1 (stereo not given)	0%	23%	?	-4%
Cc1ccc(C(=O)NNC(=S)NC(=O)c2ccc(Cl)cc2Cl)cc1	0%	5%	21µM*	-20%
CCOC(=O)c1cnc2ccc(OCC)cc2c1N1CCN(C)CC1	3%	0%	·	2%
O=C(COC(=O)c1ccc[nH]c1=O)Nc1ccc(S(=O)(=O)N2CCCC2)cc1	0%	-2%	0%	-25%
COC(=O)c1ccc(/C=C/c2c(-c3ccsc3)oc3ccc(N4CCOCC4)cc23)cc1	14%	-2%	-10%	0%
COc1cc(C(=O)N[C@H](C(=O)NC2CCCCCC2)C(C)C)cc(OC)c1OC	-1%	12%	-6%	-3%
CC(C)OP(=O)(OC(C)C)/C(C=O)=N\Nc1ccc([N+](=O)[O-])cc1	5%	23µM*	?	-21%
CN(C)C(=O)/C(=C\c1ccc(-c2cccc([N+](=O)[O-])c2)o1)NC(=O)c1ccccc1	-1%	21µM*	0%	0%
C[C@@H](C(=O)NCCc1c[nH]c2ccccc12)[C@H]1C[C@]1(C)[C@H](NC(=O)OCc1ccccc1)c1ccccc1	0%	18µM*	?	-8%
Cc1ccc2nc(N3C(=O)C(O)=C(C(=O)c4ccco4)C3c3cccs3)sc2c1 (stereo not given)	?	?	?	15µM*
COc1ccc(-c2csc(N(CC3CCCO3)C(=O)c3ccc(C)cc3)n2)cc1 (stereo not given)	0%	?	?	-13%
COc1ccccc1NS(=O)(=O)c1cccc(NC(=O)c2ccc3ccccc3n2)c1	7%	18µM*	?	-16%
Oc1c(C(c2ccccc2F)N2CCOCC2)sc2nc(-c3ccco3)nn12 (stereo not given)	3%	·	·	-13%
NC(=O)c1ccsc1NC(=O)C1CCN(S(=O)(=O)c2cccs2)CC1	0%	?	-19%	6%
COc1ccc2c(n1)Sc1nc3ccccc3nc1N2	4.5µM*	?	?	1%
Cc1nc(N2CCC(C)CC2)c2c(C)c(C(=O)Nc3ccccc3C(F)(F)F)sc2n1	0%	15µM*	-13%	10%
CCOc1ccc(C(=O)NCC(=O)N2CCCCCCC2)cc1	1%	-6%	1%	1%
COc1ccc(N2CCN(C(CNC(=O)C(=O)NCC(OC)OC)c3ccco3)CC2)cc1 (stereo not given)	-1%	11%	-15%	1%
CN1CCN(CC(=O)Nc2nc(-c3ccccc3)cs2)CC1	2%	?	6%	4%
O=C(CNC1CCCCCC1)Nc1ccccc1N1CCOCC1	0%	-6%	0%	0%
Cc1ccc(S(=O)(=O)N2CCOCC2)cc1NC(=O)CSc1nnc(C2CC2)n1C1CC1	0%	0%	9%	1%
CC(C)(C)C1CCc2nc(NC(=O)COc3ccccc3[N+](=O)[O-])sc2C1 (stereo not given)	0%	·	15%	1%
O=C(C=Cc1ccccc1O)c1ccccc1O	14µM*	·	5%	-1%
Cc1ccc(S(=O)(=O)C(C#N)c2nc3ccccc3nc2N2CC(C)OC(C)C2)cc1C (stereo not given)	2%	?	?	·
Cc1ccc(C(C)C)c(OCC(=O)Nc2ccc3c(c2)nc(CN2CCCC2)n3C)c1	6%	13µM*	·	1%
SMILES	Nrf2 ARE act	ELG1 DNA repair	Nrf2 inh	A549 viability
CC(C)N(C(=S)Nc1cccnc1)c1ccccc1	0%	6%	0%	0%
CS(=O)(=O)c1ccc(Cl)c(NC(=O)C2CCN(S(=O)(=O)c3cccs3)CC2)c1	0%	-21%	-12%	17%
COc1ccc(CN2CCN(C3CCC3)CC2CCO)cc1C (stereo not given)	0%	-4%	?	0%
CC(=O)C1=C(c2ccc(C)cc2)N(C(C)=O)n2c(nnc2-c2ccccc2)S1	1%	·	·	0%
CCc1ccc(C(=O)OCC(=O)c2c(N)n(CC(C)C)c(=O)n(C)c2=O)cc1	3%	8.2µM*	-30%	-2%
CCCCCCn1c(=O)n2n(c1=O)[C@@H]1CN(S(=O)(=O)c3ccc(C)cc3)C[C@]1(O)[C@@H](OC(=O)Nc1cccs1)C2	-5%	·	·	·
COc1cc2c(cc1O)CC[C@@H]1[C@@H]2CC[C@]2(C)[C@@H](O)CC[C@@H]12	0%	·	9.2µM*	-12%
COc1ccc(-c2cc(-c3nnc(COC(=O)C4CC4)o3)c3ccccc3n2)cc1OC	3%	7.3µM*	-15%	0%
CNC(=O)c1cc(Oc2ccc(NC(=O)Nc3ccc(Cl)c(C(F)(F)F)c3)cc2)ccn1	-2%	?	26µM*	?
COc1ccc(CCNC(=O)c2ccc3ccccc3n2)cc1OC	4%	?	23µM*	-13%
CC(=O)c1ccccc1Oc1cc(NN2CCCCC2)c([N+](=O)[O-])cc1[N+](=O)[O-]	1%	9%	26µM*	-19%
COc1cc(-c2nc(-c3ccc4c(c3)-c3ccccc3S4(=O)=O)c(-c3ccccc3)[nH]2)cc(OC)c1OC	0%	2.6µM*	-28%	0%
CC1CCN(S(=O)(=O)c2ccc3nc(Nc4cccc(F)c4)ccc3c2)CC1	0%	·	21µM*	?
CNC(=S)N1CCN(c2nc(-c3ccc(Cl)cc3)cs2)CC1	0%	-6%	18µM*	-13%
O=C(/C=C\c1ccco1)NC(=S)Nc1ccccc1O	7.1µM*	?	10%	-1%
COc1ccccc1CNC(=O)C1CCCN(C(=O)c2cnn(-c3ccc(F)cc3)c2-n2cccc2)C1 (stereo not given)	-1%	·	-3%	0%
O=C(Nc1cc([N+](=O)[O-])ccc1N1CCOCC1)c1cccs1	0%	-2%	2%	2%
O=C(Nc1nnc(C2CC2)s1)c1ccc(Cl)c(S(=O)(=O)N2CCc3ccccc3C2)c1	0%	-22%	23µM*	-4%
Cc1cccc(-c2nn(-c3ccccc3)cc2C(=O)N(C)CC(=O)Nc2ccc(N3CCOCC3)cc2)c1	0%	12µM*	15%	-5%
Cc1ccc(/C=C/c2ccc(N(C)C)cc2)[n+](C)c1	3%	29%	4.1µM*	10µM*
COc1cc(C(=O)Nc2nc(-c3cc(C)ccc3C)c(C)s2)ccc1OCC(=O)Nc1ccc(F)cc1	0%	-18%	?	0%
C(=C\c1nc(-c2ccccc2)no1)/c1ccccc1	14µM*	?	?	-2%
O=C(Nc1ccc(S(=O)(=O)NC2=NCCCCC2)cc1)c1cccc(OC(F)F)c1	0%	·	·	·
CCOC(=O)c1ccc(N2C(=O)c3[nH]nc(-c4ccccc4)c3C2c2cccs2)cc1 (stereo not given)	-3%	·	?	?
CC1(C2CC2)NC(=O)N(CC(=O)N2CCN(c3cccc(C(F)(F)F)c3)CC2)C1=O (stereo not given)	0%	?	12µM*	-20%
Cc1cccc2[nH]c3c(N4CCN(C(=O)c5ccco5)CC4)ncnc3c12	0%	?	?	0%
